From the OligoGym collection come the findings set out here.
Further: reference of the scale not given here.

One test addresses PPIA. Put plainly: pooled miR-30 sensor sort-seq; sequence = guide strand. Conditions: shRNA.
Sequence AAACTTAACTCTGCAATCCAGC showed a sensor-assay potency score (higher = more potent) of -0.893.
For the sequence TTCTGCTGTCTTTGGGACCTTG, the sensor-assay potency score (higher = more potent) is -0.756.
Sequence TCATCTTCAAATTTCTCCCCAT came in with a sensor-assay potency score (higher = more potent) of -0.0656.

The next test addresses PPIF. Described as above. The settings on record: shRNA.
The sequence TTCAGCTCCAGCACCACGCGGC showed a sensor-assay potency score (higher = more potent) of -0.501.
Still for that read-out and setting: with TAAACAGGTATTAGAGTCCTTT the figure was -0.324; with TGACCGAACACAACATGCTTGC, -0.464; with TAGGAAGACAATATTAAACAGG, -0.559.
TAGCCATGGACAGGACACCTGG had a sensor-assay potency score (higher = more potent) of -1.46.
The same measure, in the same setting: as for TCTGTGATGACAATCTTCTTGG, the figure is 0.0684; as for TATTTTCTTCACGACGTCCATG, -0.975; as for TTCTATTTTCTTCACGACGTCC, -0.712.
On the same count and under the same terms, with TGTGATGACAATCTTCTTGGAT the figure was 0.322; with TTAAACAGGTATTAGAGTCCTT, -0.0918; with TTCACTTCTAGTCAATCTTGTT, -0.0767.
On the same count and under the same terms, with TTTCACTTCTAGTCAATCTTGT the figure was 0.721.
